Our source for the Potency values is PubChem BioAssay AID588342 (National Center for Advancing Translational Sciences (NCATS), 2011).

In all, about 360,000 compounds went through this assay and about 25,000 (6.9%) were called active. Inconclusive results (about 9%) are left out. The call rests on the fitted dose curve; in most records, active means well fitted inhibition curve with a large enough effect; inconclusive means small, poorly fitted or top-dose-only effect; inactive means flat fitted curve, though single readings scatter. Shown is part of a subset that was picked to be rich in actives. A call without a number means that no potency is given here.
Potency means the concentration at half of the fitted maximal effect.

The experiment deals with Luciferin 4-monooxygenase (Photinus pyralis) (UniProt P08659). Kind of experiment: qHTS profiling assay for firefly luciferase inhibitor/activator using purifed enzyme and Km concentrations of substrates (counterscreen for miR-21 project). Further: nearly all actives have a fitted effect of over 55% in size. The conditions noted are these: purified FLuc, luminescence inhibition; series mostly up to 57.5 µM. A digest of the protocol: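 Purified P. pyralis luciferase, 10 nM final, with Km-level 10 uM D-luciferin and 10 uM ATP in 50 mM Tris acetate pH 7.5, 10 mM Mg acetate, 0.01% Tween-20, 0.05% BSA; 6-point qHTS titration about 60 µM downward; luminescence read.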
Sequence of Luciferin 4-monooxygenase (Photinus pyralis) (P08659 whole entry, looked up): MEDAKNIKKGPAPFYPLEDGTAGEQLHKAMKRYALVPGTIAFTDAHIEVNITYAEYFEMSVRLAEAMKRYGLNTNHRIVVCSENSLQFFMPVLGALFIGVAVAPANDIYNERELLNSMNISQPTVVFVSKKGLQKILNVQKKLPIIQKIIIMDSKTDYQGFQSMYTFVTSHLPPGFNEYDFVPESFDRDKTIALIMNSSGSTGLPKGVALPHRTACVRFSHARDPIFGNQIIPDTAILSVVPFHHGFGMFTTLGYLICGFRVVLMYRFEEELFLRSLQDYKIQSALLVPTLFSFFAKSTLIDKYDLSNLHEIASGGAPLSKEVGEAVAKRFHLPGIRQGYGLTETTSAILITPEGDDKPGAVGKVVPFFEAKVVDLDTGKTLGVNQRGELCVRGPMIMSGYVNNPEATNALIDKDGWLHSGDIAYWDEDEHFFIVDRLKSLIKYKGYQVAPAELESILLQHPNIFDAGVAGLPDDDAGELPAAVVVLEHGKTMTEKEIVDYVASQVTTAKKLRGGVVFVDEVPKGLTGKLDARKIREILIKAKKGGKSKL
(In general: In qHTS, concentration-response curves come from the screen itself.)
As to `COc1ccccc1CNC(=O)c1ccc(CS(=O)c2ccccc2Cl)o1` (stereo not given), the Potency entry was “inactive”.

On to `O=C(Nc1ccc(OC(F)(F)F)cc1)C1CCCN(S(=O)(=O)c2ccc(Br)s2)C1` (stereo not given), for which the Potency entry was “inactive”.

For `O=C(NCc1cccc(CNC(=O)Nc2cccc(O)c2)c1)Nc1cccc(O)c1`, the Potency entry is “inactive”.

As to `COc1ccc(C(=O)Nc2sc(C)c(C)c2CN2CCOCC2)cc1`, the Potency is 23.9 µM (active).

Turning to `O=C(NCc1ccco1)C1CCCN1S(=O)(=O)c1ccccc1C(F)(F)F` (stereo not given), the Potency result was “inactive”.

For `CC(=O)c1cnc(-c2ccccc2)s1`, the Potency result is “inactive”.

In the case of `Nc1nnnn1CC(=O)N/N=C/c1ccc(-c2cccc(Cl)c2)o1`, the Potency entry is “inactive”.

For `O=C(COC(=O)c1ccc(O)cc1O)NNC(=O)c1cccs1`, the Potency result is “inactive”.

For `O=C(CSCc1c(F)cccc1Cl)NCC1CCCO1` (stereo not given), the Potency result was “inactive”.

`COc1ccc(N(CC(=O)Nc2cccc3ccccc23)S(C)(=O)=O)c(OC)c1`: the Potency result is “inactive”.

Take `CC1(C)CC(=O)C=C(c2ccc3ncccc3c2)C1`: the Potency result is “inactive”.

For `Cc1ccc(CCNC(=O)c2ccc3c(c2)N(Cc2cc(C)ccc2C)C(=O)c2ccccc2S3=O)cc1` (stereo not given), the Potency entry is “inactive”.

On to `CCN(CC)CCN1C(=O)C(=O)/C(=C(/O)c2cnn(-c3ccccc3)c2C)C1c1cccs1` (stereo not given), for which the Potency was 21.3 µM (active).

As for `Cc1ccc2nc(-c3ccncc3)cc(C(=O)Nc3ccc4c(c3)OCCO4)c2c1`, the Potency entry was “inactive”.

Turning to `COc1cc(NC(=O)c2noc3c2CSc2ccccc2-3)cc(OC)c1OC`, the Potency entry was “inactive”.

With `O=C(Nc1ccc(C(=O)OCc2cc(=O)n3nc(C4CC4)sc3n2)cc1)c1ccc(F)cc1`, the Potency entry was “inactive”.

In the case of `COc1ccc(C(CNC(=O)c2cc3c(s2)CCCC3)N2CCOCC2)cc1` (stereo not given), the Potency entry was “inactive”.

As for `COC(=O)CC1=NN(c2ccccc2)C(=O)C1`, the Potency entry is “inactive”.

Take `Cn1c(=O)[nH]c(=O)c2c1nc(NCCc1ccccc1)n2Cc1ccc(F)cc1`: the Potency result was “inactive”.

In the case of `Cc1onc(-c2ccccc2Cl)c1C(=O)NCCn1ccc2ccccc21`, the Potency result was “inactive”.

Take `Clc1cccc(N=C2NN=C(c3ccc4c(c3)OCCO4)CS2)c1`: the Potency is 2.13 µM (active).

Turning to `COc1ccc(S(=O)(=O)c2cn(C)c3cc(N4CCCCC4)c(F)cc3c2=O)cc1`, the Potency entry is “inactive”.

As for `CCCCOC(=O)Nc1nnc(CC(=O)NCc2ccccc2)s1`, the Potency entry was “inactive”.

As for `O=C(NCC12CC3CC(CC(C3)C1)C2)c1cc2nc(-c3ccccc3)cc(C(F)(F)F)n2n1`, the Potency result was “inactive”.

`Cc1cc(Cl)c2oc(C(=O)N(C)C(C)c3ccccn3)c(C)c2c1` (stereo not given): the Potency is 19 µM (active).

Consider `COC(=O)c1ccc(/C=N/NC(=O)C(=O)N2CCCCCC2)cc1`, for which the Potency result is “inactive”.

In the case of `COc1ccc(Cc2nc3ccc(C(=O)NCc4ccccc4C)cc3o2)cc1`, the Potency entry was “inactive”.

In the case of `Cc1nn(CC(=O)N2CCN(c3cccc(C(F)(F)F)c3)CC2)c(=O)c2cc3sccc3n12`, the Potency entry was “inactive”.

As to `Cc1ccc(OC(=O)c2c(C)nn(-c3ccccc3)c2C)cc1`, the Potency was 13.5 µM (active).

Take `Cc1ccc(C(=O)N2c3ncnn3C3(CCCCC3)[C@@H]3CCCC[C@@H]32)cc1`: the Potency entry was “inactive”.

In the case of `CCOC(=O)NC(=O)/C(C#N)=C\c1ccccc1`, the Potency entry is “inactive”.

On to `COc1ccc(CC(=O)N2N=C(C)CC2(O)C(F)(F)F)cc1` (stereo not given), for which the Potency result is “inactive”.

Regarding `O=C(c1cccc([N+](=O)[O-])c1)N1CCN(Cc2ccccc2)CC1`, the Potency entry was “inactive”.

As for `COc1ccc(NC(=O)CCc2nnc3n(CC(C)C)c(=O)c4ccccc4n23)cc1OC`, the Potency entry was “inactive”.

On to `O=C(Cc1ccccc1)Nc1sc2c(c1C(=O)Nc1ccc(Br)cc1)CCC2`, for which the Potency result was “inactive”.

For the compound `O=C(Nc1ccccc1)c1ccco1`, the Potency entry is “inactive”.

Take `CCCCNC(=O)C1CCC(CNS(=O)(=O)c2ccc(NC(C)=O)cc2)CC1` (stereo not given): the Potency result was “inactive”.

As to `Cc1cc2ccccc2n1CCNC(=O)c1ccc(F)cc1`, the Potency entry is “inactive”.

Consider `COc1ccc(S(=O)(=O)N(CC(=O)N/N=C/c2ccc(C(=O)O)cc2)Cc2ccccc2)cc1OC`, for which the Potency result was “inactive”.

Regarding `CN(Cc1ccccc1)C(=O)c1cn(C)c2ccc(S(=O)(=O)N(C)C3CCCCC3)cc2c1=O`, the Potency entry was “inactive”.

As to `O=C(COC(=O)/C=C/c1cccs1)NC1CCCCC1`, the Potency result is “inactive”.

On to `CCCC(=O)N1CCN(c2nc3c(OC)ccc(C)c3s2)CC1`, for which the Potency entry was “inactive”.

Take `O=C(O)c1cccc(N=NN2CCCCCC2)c1`: the Potency is 6.75 µM (active).

As to `O=C(CN1C(=O)/C(=C\c2ccccc2F)SC1=S)Nc1nc2ccccc2s1`, the Potency result was “inactive”.

Turning to `O=C(O)Cc1sc(-c2ccccc2)nc1-c1cccs1`, the Potency was 23.9 µM (active).

As for `Cc1noc(C)c1CCC(=O)N1CCCC(CO)(Cc2ccccc2)C1` (stereo not given), the Potency is 19 µM (active).

Consider `CCCC(=O)N1c2ccc(-c3csc(N)n3)cc2CC1C` (stereo not given), for which the Potency was 7.57 µM (active).

As for `O=C(NC1CCCCCC1)C1CCN(C(=O)c2ccc(Cl)cc2)CC1`, the Potency result was “inactive”.

With `COc1ccc(-n2c(SC)nc3sc4c(c3c2=O)CCN(C(C)=O)C4)cc1`, the Potency entry was “inactive”.

As to `COc1cccc(-n2ccn(CC(=O)NCc3ccc(C)cc3)c(=O)c2=O)c1`, the Potency result was “inactive”.

Take `O=C(CCS(=O)(=O)c1ccccc1)N(Cc1cccnc1)c1nc2c(F)cccc2s1`: the Potency entry is “inactive”.

On to `COc1cc(C(F)(F)F)nc2c(Br)c(C(C)(C)C)nn12`, for which the Potency entry is “inactive”.

In the case of `CCOC(=O)c1c(CC(C)C)csc1/N=C/C1=C(O)CCCC1=O`, the Potency result was “inactive”.

In the case of `Cc1nnc(NCc2ccccc2)c2c1nnn2Cc1ccc(F)cc1`, the Potency result is “inactive”.

Turning to `COc1ccc(-c2cc(C(=O)N(C)Cc3ccccc3)c3ccccc3n2)cc1`, the Potency is 10.7 µM (active).

Turning to `COc1ccc(/C=C/C(=O)c2ccc(OC)cc2O)cc1`, the Potency is 7.57 µM (active).

Take `O=C(NNC(=O)C(O)c1ccccc1)NC1CCCCC1` (stereo not given): the Potency entry is “inactive”.

Consider `COc1ccc(C(=O)NCCSc2ccccc2C)cc1`, for which the Potency is 3.79 µM (active).

Regarding `COc1ccc(-c2onc(C)c2C)cc1S(=O)(=O)NCC1CCN(Cc2cccc(F)c2)CC1`, the Potency result is “inactive”.

Take `Cc1ccc(C)c(OCC(=O)NNC(=O)C2CCC2)c1`: the Potency entry is “inactive”.

As for `COc1ccccc1N1CCN(C(=O)CSc2ncnc3c2cnn3-c2ccc(C)c(C)c2)CC1`, the Potency is 8.49 µM (active).

Consider `O=C(/C=C/c1ccc(Cl)cc1)N1CCN(c2ccccc2[N+](=O)[O-])CC1`, for which the Potency entry is “inactive”.

Turning to `CCOc1cccc2cc(-c3cn4c(n3)sc3cc(C)ccc34)c(=O)oc12`, the Potency is 0.426 µM (active).

`O=S(=O)(NCCc1nnc2ccc(SCc3ccc(Cl)cc3Cl)nn12)c1ccccc1`: the Potency result is “inactive”.

In the case of `COc1ccccc1CNc1nc2ccc(Cl)cc2n2cnnc12`, the Potency result is “inactive”.
